About 6,400 (1.9%) of roughly 340,000 compounds were called active. A call without a number means that no potency is given here. Not shown: some 4% with an inconclusive outcome. The call rests on the fitted dose curve; in most records, active means well fitted falling curve with a large enough effect; inconclusive means small, poorly fitted or top-dose-only effect; inactive means no such curve, though single readings can be large or run the other way. This excerpt belongs to a sample that is enriched for actives.
What follows are compounds tested against ATP-dependent Clp protease proteolytic subunit (Bacillus subtilis (strain 168)) (UniProt P80244) (assay: qHTS Assay for Activators of ClpP). Settings: purified B. subtilis ClpP, FRET peptide cleavage, 20 min; series mostly up to 57.5 µM.
In short: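 ClpP 10 microg/mL final, pH 8 Tris/KCl buffer with BSA, glycerol, Tween-20; compound pinned in; FRET-FV substrate; RT 20 min; Ex320/Em430; ΔFRET vs ADEP 5.8 microM, DMSO, no enzyme.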
Further: the source files actives as falling curves though it sought activators and does not explain the sign; nearly all actives have a fitted effect of over 65% in size.
Potency means the concentration at half of the fitted maximal effect.

Sequence of ATP-dependent Clp protease proteolytic subunit (Bacillus subtilis (strain 168)) (P80244 whole entry, looked up): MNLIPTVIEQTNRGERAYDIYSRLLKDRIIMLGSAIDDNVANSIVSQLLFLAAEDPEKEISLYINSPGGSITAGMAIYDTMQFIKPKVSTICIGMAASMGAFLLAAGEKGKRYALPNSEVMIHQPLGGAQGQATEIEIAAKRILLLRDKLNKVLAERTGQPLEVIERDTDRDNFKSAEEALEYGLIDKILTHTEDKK

| SMILES | Potency |
| --- | --- |
| Cc1cccc(C)c1Cn1c(C)c(C(=O)NCc2cccc(Cl)c2)sc1=O | inactive |
| Cc1cc2nc(-c3ccc(F)cc3)c(Cc3ccsc3)n2c(C)c1Br | inactive |
| CCCCCNC(=O)C1C(=O)Nc2ccccc2C(=O)N1C(C)(C)C (stereo not drawn) | inactive |
| COc1cccc(-c2cc3nc(NCc4ccccc4OC)n(C)c(=O)c3s2)c1 | inactive |
| CN(Cc1ccccc1)c1ccc(/C=C/c2ccnc3ccccc23)cc1 | inactive |
| O=C1/C(=C/c2ccc3c(c2)OCO3)CCC/C1=C\c1ccc2c(c1)OCO2 | 28.2 µM (active) |
| O=C(Nc1ccc(NC(=O)c2cccs2)cn1)c1ccco1 | inactive |
| CC(C)C1Cc2[nH][nH]c(=O)c2C(c2ccc(Cl)cc2)O1 (stereo not drawn) | inactive |
| COc1ccc(C2Nc3ccccc3C(=O)N2Cc2ccccc2)cc1Cn1nnc2ccccc21 (stereo not drawn) | 35.5 µM (active) |
| CCOC(=O)COc1cc(OCC(=O)OCC)c2c(=O)cc(-c3ccccc3)oc2c1 | 28.2 µM (active) |
| CCCCC[C@@H]1C=C(C(=O)OCC)[C@H](c2ccccc2)N1S(=O)(=O)c1ccc(C)cc1 | inactive |
| Cc1ccc(-n2ncc(C(=O)NC3CC3)c2C2CCN(C(=O)OC(C)(C)C)CC2)c(C)c1 | inactive |
| CCCOc1ccc(-c2cccc(NS(=O)(=O)c3ccccc3)c2)nn1 | inactive |
| Nc1nonc1C(=O)NCCc1ccccc1 | inactive |
| CCOc1ccc(NC(=O)c2ncoc2-c2ccco2)cc1 | inactive |
| O=C(Nc1ccc(Cl)cc1)c1csc([C@H]2C[C@H](O)[C@@H](CO)O2)n1 | inactive |
| Cc1cccc(C)c1NC(=O)C(c1cccc(F)c1)N1CCN(C)CC1 (stereo not drawn) | inactive |
| Cc1ccc(-c2cc(C(F)(F)F)n3ncc(C(=O)N4CCCCC4c4cccnc4)c3n2)cc1 (stereo not drawn) | inactive |
| O=C(N/N=C\c1ccc(Br)cc1)c1ccc(Cn2cccn2)o1 | 25.1 µM (active) |
| CC(C)C(C)NC(=O)COc1ncnc2ccccc12 (stereo not drawn) | 11.2 µM (active) |
| CCOC(=O)[C@]12CCC=C1N(Cc1cccc3ccccc13)C(=O)[C@H](CC(=O)NCc1cccc(C(F)(F)F)c1)C2 | inactive |

| SMILES | Potency |
| --- | --- |
| Cc1cccc(-c2cnc(C(O)c3cc(C)cc(C)c3)[nH]2)c1 (stereo not drawn) | inactive |
| COc1ccccc1CC(=O)Nc1ccc(F)cc1F | inactive |
| [O-][n+]1onc2c1CCc1[nH]c(-c3ccccc3)nc1-2 | 28.2 µM (active) |
| COCCCNC(=O)c1ccc(-c2c(C)noc2C)c2ccoc12 | inactive |
| OCCNc1ncnc2oc(-c3ccco3)c(-c3ccco3)c12 | inactive |
| CC1(C(=O)Nc2cccc3cccnc23)CCN1C(=O)CCC1CCCC1 (stereo not drawn) | inactive |
| Cc1nn(CC(=O)NCCc2ccccc2)c(=O)c2cc3occc3n12 | inactive |
| NNc1nc2c(Cl)cccc2s1 | inactive |
| Cc1cccc(CN2CCN(C3CN(Cc4ccccc4)S(=O)(=O)C3)CC2)c1 (stereo not drawn) | inactive |
| CC1(C)OC(=O)C2=C(C[C@@H](C3CCCC3)O[C@@H]2c2ccc(Cl)cc2)O1 | inactive |
| CCN1CCCC1CNc1ncnc2c1[nH]c1ccc(F)cc12 (stereo not drawn) | 28.2 µM (active) |
| c1ccc(CCc2ccccn2)cc1 | inactive |
| CC1=C2C(=O)OC(c3ccoc3)C2(C)CCC1 (stereo not drawn) | 25.1 µM (active) |
| Nc1nc(N)c(N=O)c(N)n1 | inactive |
| CCOC(=O)N1CCN(CCC(=O)Nc2cc(OC)ccc2OC)CC1 | inactive |
| COc1cccc(NC(=O)CN(C)C(=O)c2cc(Cl)nc3ccccc23)c1 | inactive |
| CCC(C(=O)NCc1ccccc1)n1c(Cc2cc(F)cc(F)c2)nc2ccccc21 (stereo not drawn) | inactive |
| COc1ccccc1-c1cc2nc(NCc3cccc(Cl)c3)ccn2n1 | inactive |
| CC(C)Nc1ccc(-n2nc3ccccc3[n+]2[O-])cc1 | 28.2 µM (active) |
| Cc1cn([C@H]2C[C@H](O)[C@@H](/C=C/C(=O)NCCCc3ccccc3)O2)c(=O)[nH]c1=O | inactive |
| CCCCCn1nnnc1-c1nc2cc3ccccc3cc2[nH]c1=O | inactive |

| SMILES | Potency |
| --- | --- |
| O=C(c1cc(C2CCCCN2S(=O)(=O)c2ccccc2)on1)N1CCOCC1 (stereo not drawn) | inactive |
| COc1ccc(CCNC(=O)Cc2ccc(C)cc2)cc1OC | inactive |
| COC(=O)C1=CN(c2c(C)cc(C)cc2C)C(N)=C(C#N)C1c1cccc(F)c1 (stereo not drawn) | inactive |
| O=C(COc1coc(CN2CCN(c3ccccc3)CC2)cc1=O)N1CCc2ccccc21 | 28.2 µM (active) |
| O=C(NCC(c1cccs1)N1CCOCC1)c1cc(-c2ccccn2)nc2ccccc12 (stereo not drawn) | inactive |
| CC(C)NC(=O)C1(C)CCCCCN1C(=O)c1ccc(-c2ccccc2)cc1 (stereo not drawn) | inactive |
| Cc1cc2c(cc1C)N1C(=O)c3cc4ccccc4cc3NC(=O)C1C(=O)N2 (stereo not drawn) | inactive |
| Cc1cccc(-c2nnc(SC(C)C(=O)Nc3ccccc3)n2C)c1 (stereo not drawn) | inactive |
| O=C(COC(=O)/C=C/c1ccc(Cl)cc1)NC1CCS(=O)(=O)C1 (stereo not drawn) | inactive |
| O=C1c2ccccc2C(=O)N1c1ccccc1S(=O)C(F)(F)F (stereo not drawn) | inactive |
| COc1ccccc1C(=O)Nc1ccc(NC(=O)c2ccco2)c(C)c1 | inactive |
| COC(=O)Cc1c(C)c2ccc(OCC(=O)NCc3ccc4c(c3)OCO4)cc2oc1=O | 31.6 µM (active) |
| CN(CCc1ccccn1)C1CCCN(S(=O)(=O)c2ccccc2Cl)C1 (stereo not drawn) | inactive |
| N#Cc1c(N)n(CCOC(=O)c2ccc(Cl)cc2)c2nc3ccccc3nc12 | 28.2 µM (active) |
| CCC(C(=O)NCc1cccnc1)n1nc(C)c2sc3ccccc3c2c1=O (stereo not drawn) | inactive |
| CC1=C(C(=O)Nc2cccc(C(=O)NCC(C)c3ccccc3)c2)SCCO1 (stereo not drawn) | inactive |
| NS(=O)(=O)c1ccc(NC2=CC(c3ccc(F)cc3)N(c3ccc(S(N)(=O)=O)cc3)C2=O)cc1 (stereo not drawn) | inactive |
| COCCCn1cc(CN2CC(N(C)C)CS2(=O)=O)nn1 (stereo not drawn) | inactive |
| COc1ccc(C=C2CCC3C(CCCC34OCCO4)C2=O)cc1 (stereo not drawn) | inactive |
| O=C1OC(c2ccc(Cl)cc2)=N/C1=C\c1cccnc1 | 3.16 µM (active) |
| O=C(CN1CCCC1)Nc1sc2c(c1C(=O)Nc1ccccc1)CCCC2 | 28.2 µM (active) |
